Values joined by “and” are separate entries in the source; they are usually repeats but may differ in a detail not shown here. Equal entries are not always repeated. Among all 16,000 compounds or so, about 5,800 (36%) were called active. Roughly 23% stayed inconclusive and do not appear here. Calls come from the whole dose curve; as a rule, active = well fitted curve in the direction sought with a large enough effect; inconclusive = small, poorly fitted or top-dose-only effect, or effect the other way; inactive = no such curve, though single readings can be large or run the other way. The list shows a part of the results. Where a structure was tested more than once in an assay, its records may differ in their call.
Molecular target: Cytochrome P450 2C19 (Homo sapiens) (UniProt P33261)
Sequence (P33261 whole entry, looked up): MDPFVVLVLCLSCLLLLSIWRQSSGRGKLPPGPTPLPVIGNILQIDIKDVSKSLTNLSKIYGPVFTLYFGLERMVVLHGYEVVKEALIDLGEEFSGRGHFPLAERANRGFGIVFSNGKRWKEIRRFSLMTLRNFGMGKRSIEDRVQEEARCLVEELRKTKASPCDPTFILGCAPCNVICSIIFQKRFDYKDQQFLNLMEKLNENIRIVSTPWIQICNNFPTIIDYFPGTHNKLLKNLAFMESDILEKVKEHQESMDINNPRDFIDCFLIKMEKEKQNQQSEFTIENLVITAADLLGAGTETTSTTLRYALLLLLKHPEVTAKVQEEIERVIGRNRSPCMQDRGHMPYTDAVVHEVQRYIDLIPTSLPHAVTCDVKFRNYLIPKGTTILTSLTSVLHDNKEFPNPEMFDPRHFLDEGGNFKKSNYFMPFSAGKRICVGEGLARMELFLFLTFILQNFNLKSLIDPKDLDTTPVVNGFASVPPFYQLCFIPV
Assay: Cytochrome panel assay with activity outcomes
Settings: recombinant CYP, pro-luciferin dealkylation, luminescence, p450-cyp2c19; series mostly up to 57.1 µM
% is set by controls: 0 for no effect and ±100 for the full control effect.

Row | Compound | AC50 | activity, negative = inhibition
1 | C[C@@H](NCc1cc(Br)cc2[nH]c(=O)c(=O)[nH]c12)P(=O)(O)O | inactive | –
2 | Cc1cnc(CNc2ccnc(-c3ccoc3)n2)cn1 | inactive | –
3 | Nc1nonc1-c1noc(CCCN2C(=O)c3ccccc3C2=O)n1 | 3.98 µM (active) | –
4 | Cc1cccc(NC(=O)CCCN2C(=O)c3cccc4cccc(c34)C2=O)c1 | 14.1 µM (active) | –
5 | CC(=O)Nc1ccc(Cc2ccc3[nH]c(=O)cc(C)c3c2)cc1 | – | 3.04% [at 11.4 µM] (inactive)
6 | O=C(CSc1nc2ccccc2o1)N1c2ccccc2Sc2ccc(Cl)cc21 | 2.51 µM (active) | –
7 | O=C(CCCN1C(=O)C2C3C=CC(C3)C2C1=O)N1CCN(c2ccccc2)CC1 (stereo not given) | inactive | –
8 | N[C@@H](CSC(=O)c1ccccc1)C(=O)O | – | 16.7% [at 11.4 µM] (inactive)
9 | COCCNC(=O)CCCCCn1c(=S)[nH]c2ccccc2c1=O | 22.4 µM (active) | –
10 | CN(C)c1ccc(-c2ccc3ncnc(NCc4ccccc4)c3c2)cc1 | 7.94 µM (active) | –
11 | CCC(C(=O)N1CCOCC1)n1c(C(=O)OC)cc2occc21 (stereo not given) | 5.01 µM (active) | –
12 | Cc1nc(-c2cccnc2)sc1C(=O)Nc1ccc(Cl)cc1 | 11.2 µM (active) | –
13 | c1cncc(-c2nc(N3CCNCC3)c3ccccc3n2)c1 | inactive | –
14 | OCCN1CCN(C(=S)c2ccc(Br)cc2)CC1 | 4.47 µM (active) | –
15 | CCOc1ccc(NC(=O)CSc2nc(C)c3c(c2C#N)CCCC3)cc1 | 2.82 µM (active) | –
16 | C/C(=N/S(=O)(=O)c1ccc(Cl)c(Cl)c1)OCC(C)(C)C | – | 58.8% [at 11.4 µM] (inactive)
17 | Cc1cccc2sc(NC(=O)C3c4ccccc4Oc4ccccc43)nc12 | 2.51 µM (active) | –
18 | COc1ccc(Cc2ccccc2C(=O)O)c2ccccc12 | – | 12.2% [at 11.4 µM] (inactive)
19 | COc1ccccc1OC[C@H](O)COC(N)=O | – | -7.57% [at 25.6 µM] (inactive)
20 | CCc1cccc2c(C=C(C#N)C#N)cn(CC(=O)N3CCCCC3)c12 | inactive | –
21 | c1ccc([C@@H]2CN3CCSC3=N2)cc1 | inactive | –
22 | COc1cc2c(cc1OC)C(C(=O)Nc1ccccn1)C(c1cccnc1)N(C)C2=O (stereo not given) | inactive | –
23 | Cc1ccccc1CSc1nccn1-c1ccccc1 | 0.631 µM (active) | –
24 | NCCCCCCCCCCNS(=O)(=O)c1cccc2c(Cl)cccc12 | 0.0794 µM (active) | –
25 | CCOC(=O)c1sc(NC(=O)CSc2nc(C)cc(C)c2C#N)c(C#N)c1C | 5.62 µM (active) | –

Row | Compound | AC50 | activity, negative = inhibition
26 | Nc1[nH]nc2nc3ccccc3nc12 | 0.631 µM (active) | –
27 | CN(CC(=O)O)Cc1c(O)c(Cl)cc(Cl)c1Cl | – | 40.6% [at 11.4 µM] (inactive)
28 | N[C@@H](C(=O)O)c1ccc(C(=O)O)cc1 | inactive | –
29 | O=c1c(-c2ccc(F)cc2)nc2cncnc2n1C1CC1 | inactive | –
30 | O=C1c2ccccc2C(Cc2ccncc2)(Cc2ccncc2)c2ccccc21 | inactive | –
31 | CSc1nc2ccccc2cc1/C=C(\C#N)c1ccccc1 | 11.2 µM (active) | –
32 | CN(CCc1ccccn1)c1ccc2c(c1)C(=O)c1ccccc1-2 | 2.51 µM (active) | –
33 | CNc1cc(-c2c(C)noc2C)ncn1 | inactive | –
34 | COc1ccccc1C1=NOC(COC(=O)c2ccc3ccccc3n2)C1 (stereo not given) | 15.8 µM (active) | –
35 | CCOc1cc2[nH]c(=O)n(CCCC(=O)NCc3ccc(OC)cc3)c(=O)c2cc1OCC | inactive | –
36 | Cc1cccc(NC(=S)NC(=O)CCc2ccccc2)c1 | 5.62 µM (active) | –
37 | Cc1ccc(C)c(-c2cc(C(=O)Nc3sc(C)c(C)c3C(N)=O)c3ccccc3n2)c1 | 2.24 µM (active) | –
38 | Cc1ccc(S(=O)(=O)NCc2ccccc2)cc1 | inactive | –
39 | COc1cccc(/C=N/NC(=O)C(=O)NCc2cccnc2)c1 | inactive | –
40 | CC(=O)Oc1cc(C(C)C)c(OCCN(C)C)cc1C | inactive | –
41 | N#Cc1cccc(-c2cncnc2NCc2ccccc2)c1 | 7.94 µM (active) | –
42 | COc1ncc2nc(-c3cccc(C#N)c3)c(=O)n(CCC#N)c2n1 | inactive | –
43 | COc1ccc(OC)c(S(=O)(=O)N2CCC(C(=O)Nc3ccc(C)c(C)c3)CC2)c1 | 14.1 µM (active) | –
44 | CN(C)S(=O)(=O)c1ccc(Nc2ccc(O)c3c2C(=O)c2c([N+](=O)[O-])ccc(O)c2C3=O)cc1 | – | -34.2% [at 11.4 µM] (inactive)
45 | Cc1cc([C@](C)(N)C(=O)O)ccc1P(=O)(O)O | inactive | –
46 | O=[N+]([O-])c1ccc(C=Nc2ccc(Cl)cc2Cl)s1 | 7.08 µM (active) | –
47 | COc1cc(/C=C(\C#N)C(=O)NCC2CCCO2)c([N+](=O)[O-])cc1OC (stereo not given) | 11.2 µM (active) | –
48 | COc1cc2c(cc1NC(=O)Nc1ccccc1)oc1ccccc12 | 3.55 µM (active) | –
49 | COc1cccc(C=NC=Nc2cccc(OC)c2)c1 | inactive | –
50 | CN(CC(=O)O/N=C(\N)c1ccccn1)S(=O)(=O)c1ccccc1 | inactive | –

Row | Compound | AC50 | activity, negative = inhibition
51 | N#Cc1ccc(OC(=O)c2ccc(N=C(N)N)cc2)cc1 | – | 14.4% [at 11.4 µM] (inactive)
52 | COc1ccc(CCNC(=O)CCN2C(=O)C(C)Oc3ccc(C)cc32)cc1OC (stereo not given) | 20 µM (active) | –
53 | C=CCN=C(NC#N)SCc1ccccc1 | 14.1 µM (active) | –
54 | COc1ccc(CONS(=O)(=O)c2ccc(NC(C)=O)cc2)cc1Cl | 2.24 µM (active) | –
55 | C[C@@H](C(=O)O)c1ccc(-c2ccccc2)c(F)c1 | inactive and 631 nM (active) | –
56 | COc1ccc2c(c1)c(CC(=O)O)c(C)n2C(=O)c1ccc(Cl)cc1 | inactive | –
57 | C[N+](C)(C)CCCCCC[N+](C)(C)C | inactive | –
58 | COc1ccccc1OCC(=O)NNC(=O)c1cnccn1 | inactive | –
59 | CN1CCN(CCCN2c3ccccc3Sc3ccc(S(=O)(=O)N(C)C)cc32)CC1 | – | 2.33% [at 25.6 µM] (inactive)
60 | COC(=O)N1CC(=O)N(OC)C1c1ccc(Cl)cc1Cl (stereo not given) | 5.62 µM (active) | –
61 | Cc1c(NC(=O)/C=C/c2cn(-c3ccccc3)nc2-c2ccc(F)cc2)c(=O)n(-c2ccccc2)n1C | inactive | –
62 | CCOC(=O)NNc1nncc2ccccc12 | inactive | –
63 | COc1ccc(O[C@H]2C=C[C@@H](c3ccccc3)O[C@H]2COC(=O)CC/C(C)=N\O[C@@H](C)CN2CCCc3nc(C)c(C)cc32)cc1 | 3.16 µM (active) | –
64 | O=C(O)C1(C(=O)O)CCN(S(=O)(=O)c2ccccc2)CC1 | – | 16.2% [at 11.4 µM] (inactive)
65 | CCOc1cccc(/C(O)=C2/C(=O)C(=O)N(Cc3ccco3)C2c2ccncc2)c1 (stereo not given) | 10 µM (active) | –
66 | CC1CCN(C(=O)c2ccc(COc3ccccc3Cl)o2)CC1 | 8.91 µM (active) | –
67 | NC(=O)Nn1c(CCC(=O)O)ccc1-c1ccc(F)cc1 | inactive | –
68 | O=C(O)CC[C@@H](C(=O)O)N1C(=O)c2ccccc2C1=O | inactive | –
69 | CC(=O)N[C@@H](Cc1c[nH]c2ccccc12)C(=O)OCc1cc(C(F)(F)F)cc(C(F)(F)F)c1 | inactive | –
70 | Cc1ccccc1OCC(=O)Nc1ccc(N2CCN(C(=O)C(C)C)CC2)c(Cl)c1 | 8.91 µM (active) | –
71 | CC(C)(C)NC[C@H](O)COc1cccc2c1CCC(=O)N2 | inactive | –
72 | CC(C)NC(=O)CSc1nnc(C2CC2)n1-c1ccccc1 | inactive | –
73 | COc1ccc(-c2c(C)oc3c(CN4CCN(CCO)CC4)c(O)ccc3c2=O)cc1OC | inactive | –
74 | O=C(O)c1c(-c2c3ccc(=O)cc-3oc3cc(O)ccc23)cc2ccccc2c1-c1ccccc1 | – | 25.6% [at 11.4 µM] (inactive)
75 | COC(=O)[C@@]1(Cc2ccc(F)cc2)[C@H]2c3cc(C(=O)N4CCCC4)n(CCc4ccc(O)c(O)c4)c3C[C@H]2CN1C(=O)c1ccccc1 | 15.8 µM (active) | –

Row | Compound | AC50 | activity, negative = inhibition
76 | CSc1n[nH]c(-c2sccc2OCc2ccc(C)cc2)n1 | 1.12 µM (active) | –
77 | Cn1c(=O)c(-c2ccc(Cl)cc2)nc2cnc(Oc3cccc(Cl)c3)nc21 | inactive | –
78 | CCOC(=O)c1ccc(N/C(=N\S(=O)(=O)c2ccccc2C)c2ccccc2)cc1 | 7.94 µM (active) | –
79 | O=C1C2C3C=CC(C3)C2C(=O)N1/N=C/c1cn(Cc2ccc(F)cc2)c2ccccc12 (stereo not given) | 11.2 µM (active) | –
80 | COc1ccc(CCNC(=O)COc2ccc(S(=O)(=O)NC3CCCCC3)cc2Cl)cc1 | 7.94 µM (active) | –
81 | O=C(O)Cc1c(O)ccc2ccccc12 | – | 33.5% [at 11.4 µM] (inactive)
82 | Cc1nn(Cc2c(F)c(F)c(F)c(F)c2F)c(C)c1NC(=O)c1cccc(COc2ccc(Cl)cc2)c1 | 14.1 µM (active) | –
83 | O=C(Nc1cccc(-c2cnc3ccccc3n2)c1)c1ccc(Cl)cc1 | inactive | –
84 | CN1CCN(c2nc(-c3cccc(C#N)c3)nc3ccccc23)CC1 | inactive | –
85 | Cn1c(=O)c2c(ncn2C[C@@H](O)CO)n(C)c1=O | inactive | –
86 | COC(=O)[C@@H]1CC[C@H](C)[C@@H](c2ccc(C)cc2)N1C(=O)c1ccc(/C=N\O[C@@H](C)c2cn([C@H]3COC[C@H]3O)nn2)cc1 | – | -29.4% [at 11.4 µM] (inactive)
87 | CCOC(=O)n1c(=O)n(Cc2ccccc2Cl)c2ccccc21 | 0.282 µM (active) | –
88 | NNC(=O)c1nn(-c2ccc(Cl)cc2)ccc1=O | inactive | –
89 | Cc1ccc(C(=O)COC(=O)CNC(=O)Cc2ccccc2)cc1[N+](=O)[O-] | inactive | –
90 | Cc1ccc(C(=O)C2=C(O)C(=O)N(CCCn3ccnc3)C2c2ccc(OC(C)C)cc2)o1 (stereo not given) | 14.1 µM (active) | –
91 | Cc1ccc(SCc2[nH]nc3c2C(C(C)C)C(C#N)=C(N)O3)cc1 (stereo not given) | 3.16 µM (active) | –
92 | Cc1cccc(CNc2ncncc2-c2cccc(C#N)c2)c1 | 3.98 µM (active) | –
93 | O=C(CC(NS(=O)(=O)c1ccc(Cl)cc1)c1ccco1)NCc1ccco1 (stereo not given) | 7.94 µM (active) | –
94 | COc1ccc(C(=O)NCC(=O)OCc2cccc(Br)c2)cc1 | 3.55 µM (active) | –
95 | COc1ccc(-n2c(C)nn(C)c2=O)cc1 | inactive | –
96 | NC(=O)c1cccc(N)c1 | inactive | –
97 | O=C(c1ccccc1)c1nn(-c2ccccc2)c(=O)cc1C(F)(F)F | 1.58 µM (active) | –
98 | CCSc1nnc(NC(=O)C(C(F)(F)F)C(F)(F)F)s1 | 20 µM (active) | –
99 | Cc1nnc(-c2cccc(Br)c2)c2cn(-c3ccc(Br)cc3)nc12 | 5.01 µM (active) | –
100 | Cc1ccc(OCC(O)Cn2c3ccccc3c3ccccc32)cc1 (stereo not given) | 1.26 µM (active) | –

From PubChem BioAssay AID1851 (National Center for Advancing Translational Sciences (NCATS), 2009)
